Compound activity as filed in PubChem BioAssay.
This is a sample that favours compounds with a hit; in the whole collection about 11% have one here.
NIH3T3 tox: Cytotoxic Profiling in NIH 3T3 Cell Line of Diverse Libraries Using Quantitative High-Throughput Screening | NIH 3T3 viability, CellTiter-Glo ATP luminescence, 48-72 h | Potency, µM (titrated, usually from 96.7 µM), for inactives: top-dose activity change, negative = cytotoxicity, hits mostly inhibitors | 94,000 compounds, 4.3% hits | AID 1345082, 2018; note: nearly all actives have a fitted effect of over 55% in size
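NIH 3T3 cells at 400 cells/well received 23 nL of compound by pintool and were incubated 48 or 72 h at 37 °C. Viability was read as ATP-coupled CellTiter-Glo luminescence.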
HEK cytotox: Cytotoxic Profiling in HEK 293 Cell Line of Diverse Libraries Using Quantitative High-Throughput Screening | HEK 293 viability, ATP luminescence (CellTiter-Glo), 48-72 h | AID 1345083, 2018 | Potency, µM (series often up to 115 µM), for the others: at the top dose activity change, negative = cytotoxicity, most hits filed as inhibitors | 94,000 compounds, 6.6% hits; note: nearly all actives have a fitted effect of over 60% in size
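Read-out: CellTiter-Glo ATP luminescence. Cells: HEK 293, 250 cells/well. Exposure: 48 or 72 hr, 37 degree Celsius.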
FLuc inh: Firefly luciferase inhibition profiling of diverse chemical library using quantitative high-throughput screening; Luciferin 4-monooxygenase (Photinus pyralis), P08659; purified P. pyralis luciferase, luminescence, biochemical; Potency, µM (doses to about 115 µM), usual class: inhibitors; 76,000 compounds, 2.5% hits; note: nearly all actives have a fitted effect of over 65% in size
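Inhibitors were tested against purified firefly luciferase in a biochemical, low-substrate format (both substrates at 10uM) and luminescence measured with a CCD imager.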
NPR1 antag: Natriuretic polypeptide receptor (hNpr1) antagonism - Primary qHTS; Potency, µM (doses to about 46.3 µM), inactives show top-dose activity change, negative = inhibition, usual class: inhibitors; HEK293 hNpr1 GloSensor cGMP, ANP-stimulated luminescence; Atrial natriuretic peptide receptor 1 (Homo sapiens), P16066; 76,000 compounds, 1.6% hits; calls by dose curve; note: nearly all actives have a fitted effect of over 60% in size
Target sequence (P16066 whole entry, looked up): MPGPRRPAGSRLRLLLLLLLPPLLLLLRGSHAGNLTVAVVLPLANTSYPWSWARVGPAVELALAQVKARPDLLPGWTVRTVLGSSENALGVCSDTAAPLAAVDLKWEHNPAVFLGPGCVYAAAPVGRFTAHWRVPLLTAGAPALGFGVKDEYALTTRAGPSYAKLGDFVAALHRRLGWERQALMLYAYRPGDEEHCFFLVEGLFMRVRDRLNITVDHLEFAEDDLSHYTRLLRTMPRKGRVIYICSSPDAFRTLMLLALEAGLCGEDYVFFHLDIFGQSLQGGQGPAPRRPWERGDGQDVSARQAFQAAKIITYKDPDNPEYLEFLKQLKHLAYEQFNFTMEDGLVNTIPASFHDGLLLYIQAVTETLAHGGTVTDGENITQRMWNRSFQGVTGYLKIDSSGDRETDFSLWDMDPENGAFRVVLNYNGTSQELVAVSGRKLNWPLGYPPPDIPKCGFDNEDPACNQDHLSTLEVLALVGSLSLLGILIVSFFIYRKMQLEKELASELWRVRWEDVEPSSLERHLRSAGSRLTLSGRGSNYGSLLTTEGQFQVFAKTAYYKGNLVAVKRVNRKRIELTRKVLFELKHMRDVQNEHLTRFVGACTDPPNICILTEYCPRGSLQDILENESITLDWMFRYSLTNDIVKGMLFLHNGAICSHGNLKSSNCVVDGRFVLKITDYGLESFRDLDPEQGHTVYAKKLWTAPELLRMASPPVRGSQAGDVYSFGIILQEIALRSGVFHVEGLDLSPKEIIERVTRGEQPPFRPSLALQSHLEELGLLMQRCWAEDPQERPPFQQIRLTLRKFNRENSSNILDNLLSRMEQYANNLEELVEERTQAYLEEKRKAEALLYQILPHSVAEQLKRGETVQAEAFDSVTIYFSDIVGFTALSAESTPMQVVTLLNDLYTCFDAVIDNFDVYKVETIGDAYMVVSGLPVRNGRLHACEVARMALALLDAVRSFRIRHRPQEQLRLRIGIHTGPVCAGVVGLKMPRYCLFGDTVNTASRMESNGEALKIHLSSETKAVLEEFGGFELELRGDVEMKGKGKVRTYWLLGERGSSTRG
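HEK293 cells stably expressing human Npr1 and cGMP GloSensor pGS-40F, loaded 2 h with 2% GloSensor reagent, given compound 30 min at room temperature. Luminescence read before and 20 min after 0.1 nM hNppA.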
* marks the source's active call; other numbers are inactive results; [ ] = remark or other dose. Unless noted, calls come from the whole dose curve; as a rule, active = well fitted curve in the direction sought with a large enough effect; inconclusive = small, poorly fitted or top-dose-only effect, or another doubt; inactive = no such curve, though single readings can be large; an effect the other way counts as inactive or inconclusive. % is set by controls: 0 for no effect and ±100 for the full control effect; potency is the fitted concentration of half-maximal effect.

`CN1CC(=O)N(c2cccnc2)Cc2c1ncnc2N1CCC(c2ccccc2)CC1` gave NIH3T3 tox inconclusive, HEK cytotox inconclusive, FLuc inh inactive and NPR1 antag -3.8%.
For O=C(c1ccc(F)cc1)N1CCC2(CC1)Cc1ccccc1NC2=O the results were NIH3T3 tox -14.8%[138 µM], HEK cytotox -46.8%[172 µM], FLuc inh inactive and NPR1 antag -1.4%[70.6 µM].
Screening COc1ccc(-c2ccc3c(n2)CN(Cc2ccccc2F)C(=O)CO3)cc1OC returned NIH3T3 tox 25.1µM*, HEK cytotox 50.1µM*, FLuc inh inactive and NPR1 antag -16.4%[70.6 µM].
`COc1ccc2c(c1)c(CN1CCOCCNC(=O)CC1)cn2C(C)C` gave NIH3T3 tox inconclusive, HEK cytotox inconclusive, FLuc inh inactive and NPR1 antag -7.1%.
`O=C1COCC2(CN1Cc1cccc(OC(F)(F)F)c1)CN(c1ccccn1)C2` gave NIH3T3 tox -16.0%[138 µM], HEK cytotox inconclusive, FLuc inh inactive and NPR1 antag -1.8%[70.6 µM].
O=C(NCc1ccco1)C1CCN(C(=O)c2ncn3c2COC(c2ccc(F)cc2)C3)CC1 (stereo unspecified) was read as NIH3T3 tox 0.2%, HEK cytotox 2.3%, FLuc inh 22.4µM* and NPR1 antag -3.9%.
For O=C(NC1CCN(Cc2ccc(-c3ccsc3)cc2)C1)c1ccccc1 (stereo unspecified) the results were NIH3T3 tox inconclusive and HEK cytotox 44.7µM*.
Screening Cc1nc(CN(C)Cc2nc(-c3cccc(Cl)c3)oc2C)no1 returned NIH3T3 tox inconclusive, HEK cytotox -30.3%, FLuc inh inactive and NPR1 antag -8.2%.
CCOc1ccccc1CN1CCCC(c2nc(-c3cccnc3)no2)CCNC(=O)CC1 (stereo unspecified) was read as NIH3T3 tox inconclusive, HEK cytotox inconclusive, FLuc inh inactive and NPR1 antag -3.0%.
`COc1ccc(F)cc1-c1ccc(CN2CCCCC2C(=O)N2CCCN(C(C)=O)CC2)cc1` (stereo unspecified) gave NIH3T3 tox -34.9% and HEK cytotox 44.7µM*.
`COc1cc(F)ccc1-c1cc(-c2cn[nH]c2)c2cncn2c1` gave NIH3T3 tox 31.6µM*, HEK cytotox inconclusive, FLuc inh inactive and NPR1 antag -10.6%[70.6 µM].
`Fc1ccc(OC2CN(Cc3ccsc3)C2)c(F)c1` gave NIH3T3 tox -26.3%[138 µM] and HEK cytotox inconclusive.
Screening C=CCOc1c(OC)ccc2c1CN(CCOC)C(=O)CCN2CC(O)Cc1ccccc1 (stereo unspecified) returned NIH3T3 tox -18.5% and HEK cytotox inconclusive.
`c1ccc2c(CN3CCC[C@H]3c3nc(-c4ccc(OC5CCCCC5)nc4)no3)c[nH]c2c1` gave NIH3T3 tox 31.6µM*, HEK cytotox 35.5µM*, FLuc inh inactive and NPR1 antag -29.2%.
`COCC(=O)N1CCC2(CC1)OC(=O)N(CCOc1ccccc1)C2(C)c1cccnc1` (stereo unspecified) gave NIH3T3 tox 50.1µM*, HEK cytotox -8.7%[172 µM], FLuc inh inactive and NPR1 antag 3.1%[70.6 µM].
N#CC1(c2ccc(-c3cccc(CN4CCOCC4)c3)cc2)CCCC1 was read as NIH3T3 tox inconclusive, HEK cytotox inconclusive, FLuc inh 35.5µM* and NPR1 antag -8.2%.
`COc1cccc(Nc2ncc(-c3ccccc3OC)c3c2OCC3)c1` gave NIH3T3 tox inconclusive, HEK cytotox inconclusive, FLuc inh inactive and NPR1 antag -14.9%[70.6 µM].
